Common to all, as to experiment: NCI-60 one-dose screen, 48 h (100 = growth as untreated, 0 = no growth, -100 = all killed)
Conditions in all cases: 10 µM unless noted

In assay [1] the test system is NCI-H23 lung.
Assay [2] has as its system NCI-H226 lung.
The subject of assay [3] is NCI-H322M lung.
Assay [4] relates to HOP-62 NSCLC.
The subject of assay [5] is NCI-H460 lung.
The subject of assay [6] is HOP-92 NSCLC.
Assay [7] has as its system NCI-H522 lung.
For assay [8], the system named is A549/ATCC NSCLC.
The test system of assay [9] is 786-0 renal.
Assay [10] relates to COLO 205 colon.

Values joined by “and” are separate entries in the source; they are usually repeats but may differ in a detail not shown here. Equal values may be shown once. Compounds without any hit were thinned out: in the full panel of roughly 83,000, 20% have a hit.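 Cell lines were cultured in 96-well plates, exposed to a single compound concentration, and assessed for percent growth 48 hours later.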 Active and inactive are the calls of the source. The calls were made as follows: active = growth percent below 10; inactive = the rest.

Turning to `COc1ccc(-c2nc(C#N)c(N3CCC(S(=O)(=O)N4CCOCC4)CC3)o2)cc1`, the growth in [1] is 94.5% (inactive); in assay [2] it was 93.9% (inactive); in assay [3], 97.2% (inactive); in [4], 99.2% (inactive); in [5], 103% (inactive); in assay [6], 99.3% (inactive). The growth was 89.5% (inactive) in assay [7], 98.1% (inactive) in assay [8], 94.2% (inactive) in assay [9] and 111% (inactive) in assay [10].

Turning to `CCOC(=O)C1=C(C)NC(C)=C(C(=O)OCc2ccccc2)C1c1cccc(C#N)c1` (stereo not given), the growth was 62.5% (inactive) in [1]; 58.4% (inactive) in assay [2]; 69% (inactive) in [3]; 45.6% (inactive) in assay [4]; 22.1% (inactive) in assay [5]; 50.5% (inactive) in assay [6]. For the same compound, the growth in assay [7] was 9.38% (active); in assay [8], 34.1% (inactive); in assay [9], 36.2% (inactive); in assay [10], 34.5% (inactive).

For `O=C(/C=C/c1cccc(F)c1)c1cccc(OCCCCOc2cccc(C(=O)/C=C/c3cccc(F)c3)c2)c1`, the growth is 102% (inactive) in [1]; 103% (inactive) in assay [2]; 102% (inactive) in assay [3]; 114% (inactive) in assay [4]; 100% (inactive) in assay [5]; 139% (inactive) in [6]. Also, the growth in [7] was 93.4% (inactive); in assay [8], 104% (inactive); in assay [9] it was 106% (inactive); in [10], 117% (inactive).

Take `N#C/C(=C\c1ccc(-c2ccc(Cl)cc2)o1)C(=O)Nc1ncc(Cc2ccc(Br)cc2)s1`: the growth in assay [1] was -30.6% (active); in assay [2], 40.3% (inactive); in assay [3], 19.1% (inactive); in assay [4], 5.97% (active); in assay [5], -78.1% (active); in [6], 8.49% (active). Besides, the growth in assay [7] was 4.79% (active); in assay [8], -53% (active); in assay [9], 23.4% (inactive); in [10], 41.1% (inactive).

For the compound `COCCOc1ccc2ncc(C#Cc3cncc(C(=O)Nc4ccc(CN5CCN(C)CC5)c(C(F)(F)F)c4)c3)n2n1`, the growth is -48.7% (active) in assay [1]; -12.7% (active) in [2]; 18.7% (inactive) in assay [3]; 18.4% (inactive) in [4]; 0.556% (active) in assay [5]; -44.1% (active) in assay [6]. Moreover, the growth in assay [7] is -56.4% (active); in [8], 10.3% (inactive); in assay [9], -15.3% (active); in assay [10], -32.7% (active).

For the compound `Nc1cc(C(=O)N/N=C\c2ccc(OC(F)F)c(OC3CCCC3)c2)nn1CC(O)c1ccccc1` (stereo not given), the growth in [1] was 95.7% (inactive); in assay [2] it was 92.7% (inactive); in assay [3], 103% (inactive); in assay [4] it was 101% (inactive); in assay [5], 105% (inactive); in [6], 84.1% (inactive). Besides, the growth in assay [7] was 88.9% (inactive); in assay [8], 95.3% (inactive); in assay [9], 107% (inactive); in assay [10], 112% (inactive).

As for `Cc1ccc2c(n1)C(=O)C(Cl)=C(Nc1cccc(C(F)(F)F)c1)C2=O`, the growth is 52.3% (inactive) in assay [1]; 73.3% (inactive) in assay [2]; 108% (inactive) in assay [3]; 141% (inactive) in assay [4]; 101% (inactive) in [5]; 107% (inactive) in [6]. For the same compound, the growth was -28.8% (active) in assay [7], 105% (inactive) in assay [8], 85.8% (inactive) in assay [9] and 106% (inactive) in [10].

Regarding `CCCCCCCCCC(=O)NC(C)(C)C(=O)N1CCC[C@H]1C(=O)N[C@@H](CC(C)C)C(=O)N[C@@](C)(CC)C(=O)N[C@@H](CCC(N)=O)C(=O)N[C@H](CCC(N)=O)C(=O)NC(C)(C)C(=O)NC(C)(C)C(=O)N[C@@H](CCC(N)=O)C(=O)N[C@H](CC(C)C)C(=O)N[C@H](CO)CC(C)C`, the growth in assay [1] was -85.9% (active) and -32.1% (active); in assay [2] it was -71.3% (active) and -31.6% (active); in [3] it was -88.1% (active) and 18.4% (inactive); in assay [4] it was -70.9% (active) and -64.1% (active); in assay [5], -83.6% (active) and -71% (active); in assay [6], -91.1% (active) and -43.9% (active). For the same compound, the growth was -83.3% (active) and -75.7% (active) in assay [7]; -72% (active) and 49.1% (inactive) in assay [8]; -82.1% (active) and -64.3% (active) in [9]; -63% (active) and -63.6% (active) in [10].

With `O=C(CCCCCC/C=C\c1csc(Br)n1)NO`, the growth in assay [1] is 95.2% (inactive); in assay [2], 96.8% (inactive); in assay [3], 100% (inactive); in assay [4], 88.9% (inactive); in [5], 85.8% (inactive); in [6] it was 102% (inactive). The growth in assay [7] is 65.6% (inactive); in assay [8], 91.9% (inactive); in assay [9], 104% (inactive); in assay [10], 95% (inactive).

Consider `O=C(/C=C/c1ccc(Cl)c(Cl)c1)Nc1ncc(Cc2ccc(Cl)c(Cl)c2)s1`, for which the growth in assay [1] is 70.4% (inactive); in [2], 70.7% (inactive); in assay [3], 58.5% (inactive); in assay [4], 50.9% (inactive); in assay [5], 28.3% (inactive); in assay [6] it was 92.7% (inactive). The growth in assay [7] is 40.4% (inactive); in [8], 53.5% (inactive); in assay [9], 78.8% (inactive); in assay [10], 4.63% (active).

Consider `CC1(C)CC[C@]23CC[C@]4(C)[C@H](CC[C@@H]5[C@@]6(C)CC[C@H](N)C(C)(C)[C@@H]6CC[C@]54C)[C@H]2[C@H]1OC3`, for which the growth in assay [1] was 88.8% (inactive); in assay [2] it was 96.6% (inactive); in assay [3], 93.6% (inactive); in [4] it was 96.1% (inactive); in assay [5], -34.8% (active); in [6], 69.3% (inactive). The growth in [7] is 99% (inactive); in [8], 24.3% (inactive); in [9] it was -60.4% (active); in assay [10], -40.4% (active).

In the case of `Cc1ccc(C(=O)CSc2nc3ccccc3c(=O)n2C)cc1`, the growth was 79.7% (inactive) in [1]; 78.5% (inactive) in assay [2]; 89.1% (inactive) in assay [3]; 94% (inactive) in assay [4]; 95.5% (inactive) in assay [5]; 79.6% (inactive) in assay [6]. Besides, the growth in [7] is 85.3% (inactive); in assay [8], 101% (inactive); in assay [9], 97.9% (inactive); in assay [10], 119% (inactive).

With `Cn1cc(-c2cc3ncnc(Nc4ccc(NC(=O)Nc5cc(C(C)(C)C)on5)cc4)c3s2)cn1`, the growth was 29.4% (inactive) in [1]; 30.7% (inactive) in assay [2]; 57.4% (inactive) in assay [3]; 62.7% (inactive) in assay [4]; 42.6% (inactive) in assay [5]; 22.5% (inactive) in [6]. Moreover, the growth in assay [7] was 32.5% (inactive); in assay [8], 31.6% (inactive); in assay [9], 3.44% (active); in [10], 12.9% (inactive).

The values above are taken from PubChem BioAssay (NCI).
